PubChem BioAssay
Entries with a potency or affinity are not part of this list.

Assay: inducers of Cryptococcus neoformans cell lysis, dose response, AK release luminescence, cherry-picks (AID 687000);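 further: luminescent detection of adenylate kinase leaking from lysed yeast; 0% = median neutral control signal and 100% = double that signal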
Conditions: C. neoformans lysis, adenylate kinase release luminescence, 4 h, 100% = twice the neutral-control signal; series mostly up to 15 µM; lysis activity: at the top concentration;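 active means fitted dose curve reaches 40% lysis signal rise at or below the highest valid concentration tested for that sample; inconclusive means flat fit between 30% and 70%, or poor curve fit; inactive means signal falls, stays flat within 30%, or no crossing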

Lysis activity, inactive:
CN(C)CCCn1c(=O)n(C2CCCCC2)c(=O)c2c3c(sc21)CCCCC3 14%, Cc1ccc(/C=C2\SC(=S)N(NS(=O)(=O)c3ccc(C)cc3)C2=O)cc1 -24.5%, Cc1ccc(C(=O)NC(=S)Nc2cccc(NC(=O)c3ccccc3)c2)cc1[N+](=O)[O-] -7.6%, CC(=O)N[C@H]1CC[C@@H](CCNC(=O)C2CCC2)O[C@H]1CO -2.67%, COc1ccc(CN(C)C[C@@H]2Oc3ccc(NS(C)(=O)=O)cc3CC(=O)N([C@H](C)CO)C[C@H]2C)cc1 -11.6%, Cc1ccc(NC(=S)NCc2ccc(Cl)cc2)c(OC(F)F)c1 1.77%, O=C(COc1ccc2c(c1)CCC2)NCc1ccccc1 -13%, O=C(CN1CCOCC1)N[C@@H]1CC[C@@H](CCNC(=O)C2CCC2)O[C@@H]1CO 8.01%, O=C(Oc1ccc2c3c(c(=O)oc2c1)CCCC3)c1ccco1 -44.6%, O=C(NC(=S)NCC1COc2ccccc2O1)c1ccccc1 (stereo unspecified) 9.46%, COc1ccc(C2CC(c3cccs3)=NN2C(=O)c2ccco2)cc1OC (stereo unspecified) 4.54%, O=C(NC(=S)Nc1ccc(N2CCOCC2)cc1)c1cccc([N+](=O)[O-])c1 -15%, C[C@@H]1CN([C@H](C)CO)C(=O)c2cc(NS(=O)(=O)c3cn(C)cn3)ccc2O[C@@H](C)CCCCO[C@H]1CN(C)C 29.1%, COC(=O)C1=C(C)N(Cc2ccc(F)cc2)C(=S)NC1c1cccc(OC)c1 (stereo unspecified) 10.3% [at 16 µM], O=C(CN(c1ccc(F)cc1)S(=O)(=O)c1ccccc1)NC1CC2CCC1C2 (stereo unspecified) -22.3%, C#CCN(C(=O)c1ccc(OC2CCN(C(=O)CCOC)CC2)cc1)C1CCCCC1 9.08%
